Laboratory results from the supplement of paper PMC12669032.
A number with no mark means an inactive call.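 How the source made its calls: active = AUC reduced over 20% with Padj below 0.05 in at least 2 of 3 replicates; inactive = otherwise.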

Assays:
Assay in all cases: growth AUC relative to DMSO control (median of replicates) (fraction); higher = more growth (less inhibition), active = hit call of the paper
Conditions in all cases: 20 µM; 24 h
Akkermansia muciniphila = test system: Akkermansia muciniphila
Outline: (§1)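 Gut bacterial monocultures were grown anaerobically at 37 °C in mGAM from a starting OD600 of 0.05 with 20 µM compound (1% DMSO), in round-bottom 96-well plates under pierced gas-permeable seals, and OD600 was read hourly for 24 h. With the minimum OD set to 0, area under the growth curve was normalised to the plate median of solvent-only wells, or to row and column medians on the industrial chemical plate. Each value is the median of three biological replicates grown on separate days.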

Bacteroides caccae = test system: Bacteroides caccae
Outline: as §1

Bacteroides clarus = test system: Bacteroides clarus
Outline: as §1

Bacteroides dorei = test system: Bacteroides dorei
Outline: as §1

Bacteroides stercoris = test system: Bacteroides stercoris
Outline: as §1

[1] = test system: Bacteroides thetaiotaomicron
Outline: as §1

Bacteroides uniformis = test system: Bacteroides uniformis
Outline: as §1

[2] = test system: Bifidobacterium longum subsp. longum
Outline: as §1

Clostridium difficile = test system: Clostridium difficile
Outline: as §1

Collinsella aerofaciens = test system: Collinsella aerofaciens
Outline: as §1

Coprococcus comes = test system: Coprococcus comes
Outline: as §1

Escherichia coli ED1a = test system: Escherichia coli ED1a
Outline: as §1

Escherichia coli IAI1 = test system: Escherichia coli IAI1
Outline: as §1

Eubacterium rectale = test system: Eubacterium rectale
Outline: as §1

[3] = test system: Fusobacterium nucleatum subsp. animalis
Outline: as §1

Lactobacillus gasseri = test system: Lactobacillus gasseri
Outline: as §1

Lactobacillus paracasei = test system: Lactobacillus paracasei
Outline: as §1

Odoribacter splanchnicus = test system: Odoribacter splanchnicus
Outline: as §1

[4] = test system: Parabacteroides distasonis
Outline: as §1

Parabacteroides merdae = test system: Parabacteroides merdae
Outline: as §1

Row | SMILES | growth AUC (Akkermansia muciniphila) | growth AUC (Bacteroides caccae) | growth AUC (Bacteroides clarus) | growth AUC (Bacteroides dorei) | growth AUC (Bacteroides stercoris) | growth AUC [1] | growth AUC (Bacteroides uniformis) | growth AUC [2] | growth AUC (Clostridium difficile) | growth AUC (Collinsella aerofaciens) | growth AUC (Coprococcus comes) | growth AUC (Escherichia coli ED1a) | growth AUC (Escherichia coli IAI1) | growth AUC (Eubacterium rectale) | growth AUC [3] | growth AUC (Lactobacillus gasseri) | growth AUC (Lactobacillus paracasei) | growth AUC (Odoribacter splanchnicus) | growth AUC [4] | growth AUC (Parabacteroides merdae)
1 | OC(c1ccc(F)cc1)(c1cncnc1)c1ccccc1Cl (stereo not given) | 0.95 | 0.993 | 0.951 | 0.966 | 0.991 | 0.942 | 0.954 | 1.01 | 0.966 | 0.988 | 0.962 | 0.996 | 1.01 | 0.965 | 1.06 | 0.969 | 1.02 | 0.931 | 1 | 0.782 (active)
2 | C#CCOc1ccc(CCNC(=O)C(OCC#C)c2ccc(Cl)cc2)cc1OC (stereo not given) | 1.02 | 0.94 | 0.948 | 0.957 | 0.898 | 0.951 | 0.901 | 1.02 | 0.981 | 1 | 0.992 | 1.01 | 0.996 | 1.04 | 0.943 | 0.926 | 0.98 | 1.03 | 0.689 (active) | 0.948
3 | ClC1=C(Cl)C2(Cl)[C@H]3[C@H]4O[C@H]4[C@H](Cl)[C@H]3C1(Cl)C2(Cl)Cl (single isomer, unassigned; isomer a) | 1.05 | 0.99 | 0.989 | 1 | 0.778 | 1.02 | 0.991 | 1.07 | 0.998 | 0.949 | 0.941 | 0.982 | 0.971 | 1.05 | 1.08 | 0.96 | 0.991 | 1.08 | 1.02 | 0.98
4 | CCOC(=O)C(C)OC(=O)c1cc(Oc2ccc(C(F)(F)F)cc2Cl)ccc1[N+](=O)[O-] (stereo not given) | 0.88 | 0.95 | 0.931 | 0.985 | 0.992 | 0.987 | 0.966 | 0.947 | 0.978 | 0.857 | 0.933 | 1.01 | 0.964 | 1.01 | 0.999 | 0.86 | 0.973 | 0.891 | 0.789 (active) | 0.885
5 | O=[N+]([O-])NC1=NCOCN1Cc1cnc(Cl)s1 | 1.23 | 0.994 | 1.04 | 1.01 | 1.19 | 0.979 | 0.964 | 0.917 | 0.999 | 0.971 | 0.971 | 0.992 | 0.997 | 1.1 | 1.15 | 0.809 | 0.988 | 1.04 | 1.01 | 0.965
6 | CNC(=O)c1cc(Cl)cc(C)c1NC(=O)c1cc(Br)nn1-c1ncccc1Cl | 0.893 | 1 | 0.952 | 0.999 | 0.946 | 0.967 | 0.976 | 0.969 | 0.964 | 1.02 | 0.991 | 0.988 | 0.995 | 0.961 | 0.867 | 1.03 | 0.961 | 0.926 | 1.01 | 0.98
7 | COC(=O)/C(C)=C/OP(=S)(OC)OC | 0.968 | 0.992 | 0.963 | 0.985 | 1.02 | 0.978 | 0.96 | 1.02 | 0.984 | 1.03 | 0.989 | 0.987 | 0.97 | 0.95 | 1.01 | 1.06 | 1.07 | 0.95 | 1.03 | 0.999
8 | CC(C)=NOCCOC(=O)[C@@H](C)Oc1ccc(Oc2cnc3cc(Cl)ccc3n2)cc1 | 0.861 | 0.965 | 1 | 0.958 | 0.876 | 0.937 | 0.899 | 0.924 | 0.981 | 0.954 | 0.94 | 1.01 | 1.01 | 0.957 | 0.864 | 1.04 | 0.974 | 0.931 | 0.983 | 0.955
9 | CCOC(=O)CC(SP(=S)(OC)OC)C(=O)OCC (stereo not given) | 1.13 | 0.953 | 1 | 0.881 | 0.982 | 0.977 | 0.965 | 1.09 | 0.845 | 0.955 | 0.984 | 0.975 | 1.02 | 1.07 | 0.977 | 0.917 | 1.13 | 1.07 | 0.959 | 1.01
10 | COc1cc(OC)nc(NC(=O)NS(=O)(=O)c2cc(NC=O)ccc2C(=O)N(C)C)n1 | 0.976 | 1.01 | 0.979 | 0.984 | 1.06 | 0.971 | 1.03 | 1.03 | 1.01 | 1.05 | 0.993 | 0.996 | 1.01 | 0.998 | 1.06 | 0.902 | 1.05 | 1.01 | 0.977 | 0.951
11 | ClCC(Br)CBr (stereo not given) | 0.997 | 1.04 | 0.981 | 0.974 | 0.996 | 1 | 0.957 | 1 | 1 | 0.992 | 1 | 0.985 | 0.996 | 0.994 | 0.995 | 0.916 | 0.995 | 1.02 | 1 | 0.996
12 | OC(Cc1ccccc1Cl)(Cn1cncn1)C1(Cl)CC1 (stereo not given) | 0.867 | 0.974 | 0.963 | 1.01 | 0.966 | 0.985 | 0.971 | 1.01 | 0.958 | 0.953 | 0.963 | 0.993 | 0.941 | 0.849 | 0.897 | 1.16 | 1.02 | 0.95 | 1.01 | 0.977
13 | C=CCNC(=O)c1c([Si](C)(C)C)sc(C)c1C | 0.751 | 0.964 | 0.973 | 0.978 | 0.961 | 0.96 | 0.973 | 0.966 | 0.968 | 0.981 | 0.984 | 0.972 | 1.01 | 0.967 | 0.894 | 1.05 | 0.986 | 0.97 | 1.01 | 0.973
14 | C#CCOS(=O)OC1CCCCC1Oc1ccc(C(C)(C)C)cc1 (mixture of isomers) | 1.08 | 0.98 | 0.976 | 0.984 | 0.916 | 0.991 | 0.99 | 0.908 | 0.956 | 0.975 | 1.02 | 1.03 | 0.968 | 1 | 1.05 | 0.928 | 0.987 | 0.946 | 0.964 | 0.933
